Molecules are shown by their SMILES. The panel holds about 83,000 compounds, 20% with a hit somewhere; the sample as a whole holds those more often.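 Results are percent growth after 48 hours of single-concentration exposure. 100 means growth as in untreated cells, lower positive values show inhibition; negative values down to -100 show cell death.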 Unmarked numbers belong to inactive results. Active and inactive are the calls of the source. How the source made its calls: active means growth percent below 10; inactive means the rest.

This note sets out measurements from PubChem BioAssay (NCI).

The test relates to HL-60(TB) leukemia. The test can be described thus: NCI-60 one-dose screen, 48 h (100 = growth as untreated, 0 = no growth, -100 = all killed). To be noted: 10 µM unless noted.
In the case of `CC1=C(C(=O)Nc2ccc(F)cc2)C(c2ccc(Cl)cc2)C2=C(CC(C)(C)CC2=O)N1` (stereo not given), the growth was 104%.
On to `N#C/C(=C\c1c(-c2ccccc2)[nH]c2ccccc12)C(=O)c1ccccc1`, for which the growth is 2.79% (active).
For `CCC(C)CC(N)O` (stereo not given), the growth was 120%.
For `Cc1cc(C)c2c(=O)[nH]c(SCC(=O)Nc3cccc(S(=O)(=O)N(C)C)c3)nc2n1`, the growth was 97.2%.
`NC(N)=NS(=O)(=O)c1ccc(NC2=C(I)C(=O)c3ncccc3C2=O)cc1`: the growth was 99.2%.
Take `c1ccc2nc(Cn3c[n+](Cc4ccc5ccccc5n4)c4ccccc43)ccc2c1`: the growth was -40.1% (active).
Under `ClCc1cccc2c(CCl)cccc12` stands 48.2%.
Turning to `NC(=O)C(O)(c1ccccc1)c1ccccc1`, the growth is 99%.
`COc1cccc(NC(=O)c2sc3nc(C)c(C(C)=O)cc3c2N)c1`: the growth was 6.61% (active).
Under `COc1cc(Nc2ccnc(NCCCNc3ccnc4cc(Cl)ccc34)n2)cc(OC)c1` stands -76.9% (active).
As for `O=C1NC(SCc2ccc(F)cc2)=N/C1=C/c1cccc(OCc2ccc(Cl)cc2)c1`, the growth is 61.5%.
The figure for `CCCCO[C@@H]1C=C2[C@H]3CC(C)(C)C(=O)C[C@]3(C(=O)O[C@@H]3O[C@H](CO[C@@H]4O[C@H](CO)[C@@H](OC5OC(C)C(O)C(O)C5O)[C@H](O)[C@H]4O)[C@@H](O)[C@H](O)[C@H]3O)CC[C@@]2(C)[C@]2(C)CC[C@H]3C(C)(C)C(=O)CC[C@]3(C)[C@@H]12` (stereo not given in full) is 49.2%.
Regarding `O=C1NC(=O)C(=Cc2cc(-c3ccc(Cl)cc3)n(-c3ccccc3)n2)C(=O)N1`, the growth is 89.5%.
`CC(=O)OCCC/C(=C\c1ccc2ccccc2c1)[N+](=O)[O-]`: the growth was -61% (active).
As to `CN(C)CCCNC(=O)C(c1ccccc1)c1ccccc1`, the growth is 106%.
Turning to `CCOC(=O)c1ccc2n1CCCc1cnc(NC(C)=O)nc1-2`, the growth is 109%.
For the compound `O=C(O)c1cccnc1Br`, the growth is 110%.
Regarding `Cc1cc(C)c2c(c1)N1OC(C2)C[C@H]1/C=C/c1ccccc1` (stereo not given in full), the growth is 82.2%.
Take `O=C1C=CC(=O)c2c1nc1n2CCCC1`: the growth is 94.7%.
Consider `CC(C)Nc1cc(-c2c[nH]c(C(=O)N[C@H](CO)c3cccc(Cl)c3)c2)c(Cl)cn1`, for which the growth was 3.3% (active).
The figure for `COc1ccc(C(=O)c2sc3nc(-c4ccccc4OC)ccc3c2N)cc1OC` is 13.9%.
The figure for `CCOC(=O)c1ccc(-c2ccc3cc(OC)ccc3c2)nc1C` is 91.2%.
Turning to `O=C(/C=C/c1ccccc1)CC(c1ccccc1)N1CCOCC1` (stereo not given), the growth was 70.7%.
Take `Cc1cc(F)ccc1S(=O)(=O)Nc1cc(-c2c(O)ccc3ccccc23)c(O)c2ccccc12`: the growth is -10.8% (active).
In the case of `CC(=O)c1cc(Br)ccc1O`, the growth was 101%.
Take `CCN(CC)CCC(CNc1ccnc2cc(Cl)ccc12)c1ccccc1` (stereo not given): the growth was 58.5%.
As to `O=C1Nc2ccccc2/C1=C/c1cn(C[C@@H](O)Cn2c3ccccc3c(=O)c3ccccc32)c2ccccc12`, the growth was 82%.
Take `C=C1CCC2C(C)(COC(=O)CC)C(OC(=O)CC)CCC2(C)C1C/C=C1/C(=O)OCC1OC(=O)CC` (stereo not given): the growth is -43.8% (active).
As for `CCOC(=O)C1=C(C)N2C(=NC3=C(CCC/C3=C\c3ccc(Cl)cc3)C2c2ccc(Cl)cc2)S1` (stereo not given), the growth was -10.8% (active).
Under `CCN1C(=O)N(CC)C2C1NN=c1s/c(=C\c3ccc(Br)cc3)c(=O)n12` (stereo not given) stands -30.5% (active).
Consider `COc1cc(/C=N\Nc2ccccc2)ccc1OC(=O)c1ccccc1`, for which the growth was -10.8% (active).
The figure for `COc1cc(CNC(=O)c2ccsc2Nc2ccnc(C(F)(F)F)c2)ccc1O` is 102%; for `C=C(C)[C@@H]1CC[C@]2(C(=O)OCCOCCOCC[P+](c3ccccc3)(c3ccccc3)c3ccccc3)CC[C@]3(C)[C@H](CC[C@@H]4[C@@]5(C)CC[C@H](OC(C)=O)C(C)(C)[C@@H]5CC[C@]43C)[C@@H]12` it is -62.3% (active).
Consider `CCOC(=O)c1ccc2c(c1)nc(-c1ccccc1)n2C1CCCCC1`, for which the growth was 63.1%.
On to `COc1ccc(NC(=O)c2sc3nc(C)c(C(=O)c4ccccc4)cc3c2N)cc1`, for which the growth is 78.8%.
For `NC(=O)c1c(NC(=O)COC(=O)Cc2ccccc2F)sc2c1CCC2`, the growth is 135%.
Regarding `CCOC(=O)c1cnn(CC(O)c2ccc(F)cc2)c1NC(=O)Nc1ccccc1F` (stereo not given), the growth is 102%.
On to `C#CC#CC#CC#CC#CC#CC#CC#CC[C@@H]1OC[C@H](COC(=O)O[C@@H](C(=O)O[C@H]2C[C@@]3(O)[C@@H](OC(=O)c4ccccc4)[C@@H]4[C@]5(OC(C)=O)CO[C@@H]5C[C@H](O)[C@@]4(C)C(=O)[C@H](OC(C)=O)C(=C2C)C3(C)C)[C@@H](NC(=O)c2ccccc2)c2ccccc2)O1`, for which the growth is 6.04% (active).
Consider `CCOC(=O)CNC(=O)Nc1ccc(Oc2ccc(NC(=O)NCC(=O)OCC)cc2)cc1`, for which the growth was 108%.
Consider `O=C1c2cc3c(cc2-c2c1c1ccc(Cl)cc1c(=O)n2C[C@H](O)CO)OCO3`, for which the growth is -14.9% (active).
